Screens from PubChem.
USP8 block: human USP8 deubiquitinase inhibition | P40818 | purified USP8, Ub-rhodamine cleavage fluorescence, 30 min | inhibition, % at 20 µM | 47,000 tested, 4.2% active
USP28 block: human USP28 deubiquitinase inhibition. inhibition, % at 25 µM. Q96RU2. 47,000 tested, 3% active. purified USP28, Ub-rhodamine cleavage fluorescence, 30 min
USP10 inh: blocks human USP10 ubiquitin-rhodamine cleavage; Q14694; purified USP10, Ub-rhodamine fluorescence, 60 min; inhibition, % at 20 µM; 47,000 tested, 1.1% active; AID 1645856
UCHL1 inh: blocks human UCHL1 ubiquitin-rhodamine cleavage; 47,000 tested, 0.2% active; purified UCHL1, Ub-rhodamine cleavage fluorescence; inhibition, % at 20 µM
OTUD3 block: human OTUD3 deubiquitinase inhibition; inhibition, % at 25 µM; Q5T2D3; 47,000 tested, 0.7% active; AID 1645858; purified OTUD3, Ub-rhodamine fluorescence, 2 h
USP7 block: blocks human USP7 ubiquitin-rhodamine cleavage | AID 1645854 | purified USP7, Ub-rhodamine cleavage fluorescence | Q93009 | 47,000 tested, 0.3% active | inhibition, % at 20 µM
Of the large screens only hits and unclear results are named; the others gave an inactive call. This is a sample that favours compounds with a hit; in the whole collection about 6.8% have one here. No stated cut-off is given here; in the data, active means inhibition above about 30%; inactive means the rest.

O=C(Nc1ccccc1-c1nc(-c2ccccn2)no1)c1cc(Cl)ccc1Cl	USP8 block 83.4, USP28 block 43.6
Cc1ccccc1CN1C[C@@H]2c3nc(NCC4CC4)ncc3CS(=O)(=O)[C@@H]2C1	USP8 block 34.8
O=C(Cn1c(=O)c2ccccc2n(CC(=O)Nc2ccc(Br)cc2)c1=O)NCc1ccco1	USP8 block 44
COc1cccc(NC(=O)CCC(=O)N2CCSc3ccccc32)c1	USP28 block 35
O=C(CN(c1cc(C(F)(F)F)ccc1Cl)S(=O)(=O)c1ccccc1)NCc1ccco1	USP8 block 32.0
Cn1c(=O)c(C(=O)NCc2ccc(F)cc2)nc2ccccc21	none (no result: USP28 block)
O=C(C1CCC1)N1CCCC1c1ccnc(Nc2cnccn2)n1 (centres undefined)	USP8 block 44.5
COC(=O)c1ccccc1NC(=O)Cn1c(=O)n(CCCC(=O)NCc2ccco2)c(=O)c2ccccc21	USP8 block 58, USP28 block 58, USP10 inh 54, OTUD3 block 68
O=C(CCn1c(=S)oc2ccccc21)Nc1ccc(O)c(-c2nc3ccccc3o2)c1	USP8 block 33.3
O=C1NCC2(CCC(=O)N(CC(=O)N3CCCCC3)CC2)Oc2ccccc21 (centres undefined)	none
Cn1c(=O)c(Cl)nc2c(OCc3ccccc3)nc(N)nc21	none
COc1cc(O)cc2c1C(=O)O[C@@H](C[C@H]1CCC[C@H](C)O1)C2	none
O=C(Nc1ccc(-c2nnc3n2CCCCC3)cc1)c1ccc2c(c1)OCO2	USP28 block 71
O=C(NCc1ccc2c(c1)OCO2)c1ccsc1	none
Brc1ccccc1Cc1nc(-c2ccn3cnnc3c2)no1	none
COc1cccc(-c2nc(Cn3cccc(-c4nc(C)no4)c3=O)no2)c1	none
Cc1ccc(S(=O)(=O)N(C)C)cc1NC(=O)Cc1ccc(Cl)c(Cl)c1	USP28 block 92.5
O=C(CC(C(=O)c1ccccc1)c1cccs1)c1ccc(Cl)cc1 (centres undefined)	none
Cc1c(-c2nsc(NC(=O)c3ccc(Cl)cc3)n2)nnn1-c1ccccc1F	USP8 block 86, USP28 block 64, USP10 inh 43
CC(C)N(Cc1cc(=O)[nH]c2ccccc12)C(=O)c1ccccc1	none (no result: USP7 block)
CC1=C(c2ccccc2)S(=O)(=O)N(CC(=O)Nc2ccccc2C)C1=O	none
COc1cccc(Nc2cc(C(=O)Nc3ccccc3)ccn2)c1	none
Cc1cccc(CN2C(=O)c3ccccc3Sc3ccc(C(=O)NC4CCCC4)cc32)c1	none
COc1ccc(-c2nc(-c3cn(-c4ccccc4)nn3)no2)c(OC)c1	USP8 block 38.3, USP28 block 54.3, OTUD3 block 34.5
CCc1ccc([C@@H]2c3c(C)nn(C)c3NC(=O)[C@H]2NC(=O)c2ccc(OC)c(OC)c2)cc1	none
COc1ccc(C(=O)Nc2cc3c4c(c2)C(C)C(=O)N4CCC3)cc1 (centres undefined)	USP28 block 51.7
O=S(=O)(NC1(c2nc(C3CC3)no2)CCCCC1)c1ccccc1	none
CC(C)=CCC/C(C)=C/CC/C(C)=C/COc1c(O)cc(C=O)c(C=O)c1O	USP8 block 70.8, USP28 block 81.1, USP10 inh 77.6, UCHL1 inh 91.9, OTUD3 block 83.9, USP7 block 92.7
COc1ccc2cc(C(=O)NCc3ccccn3)[nH]c2c1	none
O=C(COc1nsnc1N1CCOCC1)Nc1ccccc1F	OTUD3 block 81.4
O=C(NCCc1ccccc1)C1CCCN(c2ccc(-c3ccccc3)nn2)C1 (centres undefined)	none
Cn1cc(C(=O)NCCc2ccccc2)c(=O)c2cc(S(=O)(=O)N3CCCC3)ccc21	none
O=C(Cn1c(=O)c2sccc2n(Cc2ccc([N+](=O)[O-])cc2)c1=O)NCCc1ccccc1	USP10 inh 38
Cc1cccc(C(=O)NC(c2ccccc2)c2cccnc2)c1 (centres undefined)	none
Cc1cc(C)c(NC(=O)Cn2c(SCc3cccc(F)c3)nc3cccnc32)c(C)c1	USP8 block 57, USP28 block 40
Cc1cccc2nc(CSc3nc4ccc([N+](=O)[O-])cc4[nH]3)cn12	USP8 block 62.5, USP10 inh 60.5
COc1ccccc1-n1nnc(C(=O)Nc2ccc(Oc3ccccc3)cc2)c1C	USP28 block 52
O=C(Cn1cncc(-c2nc(-c3ccccc3)cs2)c1=O)Nc1ccc(F)cc1F	USP8 block 41
CCOc1ccc(NC(=O)COc2cccc(-n3cnnn3)c2)cc1	USP28 block 55.0
